# From PubChem BioAssay
# Values joined by “and” are separate entries in the source; they are usually repeats but may differ in a detail not shown here. Equal entries are not always repeated. Results filed as inconclusive are left out. Active and inactive are the calls of the source.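 How the source made its calls, unless noted: active means normalized viability below 100% at a tested concentration; inactive means the rest.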
# Columns and labels:
# [1] = growth inhibition of DIPG glioma cells, dose response, cell-based, SU-DIPG-XVII, MIPE5.0, CellTiter-Glo, qHTS (AID 1347060; cut-off not given, nearly all actives have AC50 up to about 26 µM;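 on AC50: cells exposed to compound for 48 hours before viability readout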); conditions: SU-DIPG-XVII viability, CellTiter-Glo ATP luminescence
# [2] = growth inhibition of DIPG glioma cells, dose response, cell-based, SU-DIPG-XIII, MIPE4.0, CellTiter-Glo, qHTS (AID 1347061; cut-off not given, nearly all actives have AC50 up to about 37 µM;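 further: cells exposed to compound for 48 hours before readout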); conditions: SU-DIPG-XIII viability, CellTiter-Glo ATP luminescence
# [3] = growth inhibition of DIPG glioma cells, dose response, cell-based, JHH-DIPG-1, MIPE4.0, CellTiter-Glo, qHTS (AID 1347062; cut-off not given, nearly all actives have AC50 up to about 27 µM;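 on AC50: cells exposed to compound for two days before readout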); conditions: JHH-DIPG-1 viability, CellTiter-Glo ATP luminescence
# [4] = growth inhibition of DIPG glioma cells, dose response, cell-based, SU-DIPG-IV, MIPE4.0, CellTiter-Glo, qHTS (AID 1347063; cut-off not given, nearly all actives have AC50 up to about 30 µM;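 further: compound exposure lasted 48 hours before the viability readout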); conditions: SU-DIPG-IV viability, CellTiter-Glo ATP luminescence
# [5] = growth inhibition of DIPG glioma cells, dose response, cell-based, SU-DIPG-XIII, MIPE5.0, CellTiter-Glo, qHTS (AID 1347064; cut-off not given, nearly all actives have AC50 up to about 23 µM;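 on AC50: cells exposed to compound for 48 hours before the viability read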); conditions: SU-DIPG-XIII viability, CellTiter-Glo ATP luminescence
# [6] = SU-DIPG-XXV glioma cell viability, MIPE5.0 library, qHTS (AID 1347068; cut-off not given, nearly all actives have IC50 up to about 30 µM)
# [7] = viability loss in pontine glioma line – cell-based, SU-DIPG-XXV, MIPE5.0, CellTiter-Glo, qHTS, dose response (AID 1347065; cut-off not given, nearly all actives have AC50 up to about 26 µM;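 further: cells exposed to compound for 48 hours before ATP readout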); conditions: CellTiter-Glo ATP luminescence
# [8] = JHH-DIPG-1 glioma cell viability, MIPE5.0 library, CellTiter-Glo luminescence, qHTS (AID 1347067; cut-off not given, nearly all actives have AC50 up to about 26 µM;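 further: cells exposed to compound for 48 hours before readout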); conditions: JHH-DIPG-1 glioma viability, CellTiter-Glo ATP luminescence
# [9] = sensitizers of A549 cells to miR-34 induction, primary screen, imaging, A549 dox-inducible miR-34, nuclei and caspase counts (AID 1347080;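 active means compounds whose cell count with miR-34 switched on is under 0.7 times the count with it off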); conditions: A549 miR-34 inducible, Hoechst nuclei count, 48 h
# [10] = modifiers of HSF1 nuclear foci, imaging, Selleck Cancer Library (AID 1347162; in the data active means plate-normalised HSF1 focus index below about 0.46); conditions: human cells, at 10 µM; SSMD: measured here: HSF1 foci SSMD mean; cell count: measured here: cell number; plate-normalised HSF1 focus index: stronger effect = lower value
# [11] = ovarian cancer cell viability with rucaparib, profiling panel, oncology-focused library, rucaparib conditional (AID 1508598); conditions: patient-derived ovarian cancer cells, CellTiter-Glo viability, 144 h, stronger effect = lower value
# [12] = survival rescue of mitochondrial mutant cells in low glucose, primary screen, MELAS cybrids, Rieske KO mouse fibroblasts, CellTiter-Glo (AID 1508586;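 active means mean z-score across replicates of 1.96 or higher in either the MELAS or the Rieske mutant cell line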;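 further: z relative to plate mean and SD of compound and empty wells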)
# [13] = stronger effect = lower value, cell number ratio, induced over uninduced
# [14] = measured here: relative caspase fold change +Dox/-Dox
# [15] = measured here: total cells with miR-34 induction, stronger effect = lower value
# [16] = measured here: total cells without miR-34 induction
# [17] = at 0.000305 µM, OCI-C5x cells, with rucaparib 10 µM, 100% = cells with rucaparib alone
# [18] = at 0.000305 µM, OCI-C5x cells, without rucaparib
# [19] = at 0.000305 µM, OCI-P5x cells, with rucaparib 20 µM, 100% = cells with rucaparib alone
# [20] = at 0.000305 µM, OCI-P5x cells, without rucaparib
# [21] = at 0.00122 µM, OCI-C5x cells, with rucaparib 10 µM, 100% = cells with rucaparib alone
# [22] = at 0.00122 µM, OCI-C5x cells, without rucaparib
# [23] = at 0.00122 µM, OCI-P5x cells, with rucaparib 20 µM, 100% = cells with rucaparib alone
# [24] = at 0.00122 µM, OCI-P5x cells, without rucaparib
# [25] = at 0.00488 µM, OCI-C5x cells, with rucaparib 10 µM, 100% = cells with rucaparib alone
# [26] = at 0.00488 µM, OCI-C5x cells, without rucaparib
# [27] = at 0.00488 µM, OCI-P5x cells, with rucaparib 20 µM, 100% = cells with rucaparib alone
# [28] = at 0.00488 µM, OCI-P5x cells, without rucaparib
# [29] = at 0.0195 µM, OCI-C5x cells, with rucaparib 10 µM, 100% = cells with rucaparib alone
# [30] = at 0.0195 µM, OCI-C5x cells, without rucaparib
# [31] = at 0.0195 µM, OCI-P5x cells, with rucaparib 20 µM, 100% = cells with rucaparib alone
# [32] = at 0.0195 µM, OCI-P5x cells, without rucaparib
# [33] = at 0.0781 µM, OCI-C5x cells, with rucaparib 10 µM, 100% = cells with rucaparib alone
# [34] = at 0.0781 µM, OCI-C5x cells, without rucaparib
# [35] = at 0.0781 µM, OCI-P5x cells, with rucaparib 20 µM, 100% = cells with rucaparib alone
# [36] = at 0.0781 µM, OCI-P5x cells, without rucaparib
# [37] = at 0.313 µM, OCI-C5x cells, with rucaparib 10 µM, 100% = cells with rucaparib alone
# [38] = at 0.313 µM, OCI-C5x cells, without rucaparib
# [39] = at 0.313 µM, OCI-P5x cells, with rucaparib 20 µM, 100% = cells with rucaparib alone
# [40] = at 0.313 µM, OCI-P5x cells, without rucaparib
# [41] = at 1.25 µM, OCI-C5x cells, with rucaparib 10 µM, 100% = cells with rucaparib alone
# [42] = at 1.25 µM, OCI-C5x cells, without rucaparib
# [43] = at 1.25 µM, OCI-P5x cells, with rucaparib 20 µM, 100% = cells with rucaparib alone
# [44] = at 1.25 µM, OCI-P5x cells, without rucaparib
# [45] = at 5 µM, OCI-C5x cells, with rucaparib 10 µM, 100% = cells with rucaparib alone
# [46] = at 5 µM, OCI-C5x cells, without rucaparib
# [47] = at 5 µM, OCI-P5x cells, with rucaparib 20 µM, 100% = cells with rucaparib alone
# [48] = at 5 µM, OCI-P5x cells, without rucaparib
compound,measurement,setting,value
NC(=O)c1cnc(-c2ccc(C3(N)CCC3)cc2)c(-c2ccccc2)c1,outcome,[1],inactive
same,outcome,[2],inactive
same,outcome,[3],inactive
same,outcome,[4],inactive
same,outcome,[5],inactive
same,outcome,[6],inactive
CC(/C=C/C(=O)NO)=C\[C@@H](C)C(=O)c1ccc(N(C)C)cc1,AC50,[1],332 nM (active)
same,AC50,[2],7430 nM (active)
same,AC50,[3],1480 nM (active)
same,AC50,[4],590 nM (active)
same,AC50,[5],209 nM (active)
same,AC50,[7],372 nM (active)
same,AC50,[8],525 nM (active)
same,fold change,[9]; [13],0.973 (inactive) and 1 (inactive)
same,fold change,[9]; [14],1.51 and 0.994
same,cell count,[9]; [15],926 and 1160
same,cell count,[9]; [16],952 and 1150
same,SSMD,[10],-1.78
same,cell count,[10],7010
same,plate-normalised HSF1 focus index,[10],0.921 (inactive)
same,viability,[11]; [17],111% (inactive)
same,viability,[11]; [18],91.4% (active)
same,viability,[11]; [19],77.4% (active)
same,viability,[11]; [20],83.4% (active)
same,viability,[11]; [21],117% (inactive)
same,viability,[11]; [22],102% (inactive)
same,viability,[11]; [23],82.5% (active)
same,viability,[11]; [24],83.5% (active)
same,viability,[11]; [25],107% (inactive)
same,viability,[11]; [26],105% (inactive)
same,viability,[11]; [27],75.8% (active)
same,viability,[11]; [28],89.8% (active)
same,viability,[11]; [29],115% (inactive)
same,viability,[11]; [30],109% (inactive)
same,viability,[11]; [31],81.7% (active)
same,viability,[11]; [32],76.1% (active)
same,viability,[11]; [33],42.3% (active)
same,viability,[11]; [34],17.8% (active)
same,viability,[11]; [35],50.3% (active)
same,viability,[11]; [36],51.8% (active)
same,viability,[11]; [37],8.25% (active)
same,viability,[11]; [38],6.7% (active)
same,viability,[11]; [39],13% (active)
same,viability,[11]; [40],12.1% (active)
same,viability,[11]; [41],4.57% (active)
same,viability,[11]; [42],4.64% (active)
same,viability,[11]; [43],2.76% (active)
same,viability,[11]; [44],2.28% (active)
same,viability,[11]; [45],5% (active)
same,viability,[11]; [46],4.88% (active)
same,viability,[11]; [47],0.994% (active)
same,viability,[11]; [48],1.21% (active)
Cn1cc(CNCC2CCN(c3ncc(C(=O)NO)cn3)CC2)c2ccccc21,AC50,[1],417 nM (active)
same,AC50,[2],2640 nM (active)
same,AC50,[3],332 nM (active)
same,AC50,[4],418 nM (active)
same,AC50,[5],209 nM (active)
same,AC50,[7],132 nM (active)
same,AC50,[8],209 nM (active)
same,fold change,[9]; [13],0.846 (inactive)
same,fold change,[9]; [14],0.734
same,cell count,[9]; [15],984
same,cell count,[9]; [16],1160
same,z-score,"[12]; MELAS cybrid survival, CellTiter-Glo 48 h, stronger effect = higher value",-0.103 (inactive)
same,z-score,"[12]; Rieske KO mouse fibroblast survival, CellTiter-Glo 72 h",-2.7
same,viability,[11]; [17],126% (inactive)
same,viability,[11]; [18],118% (inactive)
same,viability,[11]; [19],95.4% (active)
same,viability,[11]; [20],92.2% (active)
same,viability,[11]; [21],125% (inactive)
same,viability,[11]; [22],133% (inactive)
same,viability,[11]; [23],104% (inactive)
same,viability,[11]; [24],95.8% (active)
same,viability,[11]; [25],116% (inactive)
same,viability,[11]; [26],138% (inactive)
same,viability,[11]; [27],76.6% (active)
same,viability,[11]; [28],85.4% (active)
same,viability,[11]; [29],96.2% (active)
same,viability,[11]; [30],99.7% (active)
same,viability,[11]; [31],32.6% (active)
same,viability,[11]; [32],51.7% (active)
same,viability,[11]; [33],7.04% (active)
same,viability,[11]; [34],7.55% (active)
same,viability,[11]; [35],3.73% (active)
same,viability,[11]; [36],9.01% (active)
same,viability,[11]; [37],5.05% (active)
same,viability,[11]; [38],5.83% (active)
same,viability,[11]; [39],1.63% (active)
same,viability,[11]; [40],1.83% (active)
same,viability,[11]; [41],3.87% (active)
same,viability,[11]; [42],5.39% (active)
same,viability,[11]; [43],1.03% (active)
same,viability,[11]; [44],0.724% (active)
same,viability,[11]; [45],4.54% (active)
same,viability,[11]; [46],5.34% (active)
same,viability,[11]; [47],1.24% (active)
same,viability,[11]; [48],1.13% (active)
